# Bioassay records (PubChem BioAssay)
# Jurkat NFkB inh: inhibitors of the PMA/ionomycin-induced NF-kB reporter in Jurkat cells. PMA/ionomycin-induced NF-kB luciferase reporter, luminescence. inhibition, % at 4 µM. 330,000 tested, 0.53% active. AID 435003; in the data active = inhibition above about 50%
# Gli-Sufu antag: Gli-Sufu pathway antagonism; Sufu-KO-LIGHT fibroblasts, Gli luciferase reporter luminescence; inhibition, % at 5 µM; 340,000 tested, 0.74% active; AID 588413;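 active = inhibition above about 55%, limit read from the data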;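 also: 0% = DMSO-treated cells and 100% = wells with medium but no cells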
# 697 NFkB inh: inhibitors of the PMA/ionomycin-induced NF-kB reporter in 697 B cells | 697 B-cell NF-kB luciferase reporter, 16 h | inhibition, % at 4 µM | 330,000 tested, 0.33% active | AID 435022; in the data active = inhibition above about 35%
# Shn3 3UTR inh: Schnurri-3 reporter inhibition in Clone20 osteoblasts; Clone20 osteoblast Shn3 3'UTR firefly luciferase, 24 h; AID 588674; 360,000 tested, 0.52% active; inhibition, % at 12.5 µM;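 active = mean inhibition of at least 75% with every replicate also reaching 75%; inconclusive = mean inhibition at least 75% but some replicate below; inactive = mean inhibition below 75%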;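 also: 0% = median of neutral control wells and 100% = pilot-screen positive control compound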
# EBV LMP1 NFkB: inhibitors of Epstein-Barr LMP1-induced NF-kappaB reporter. LMP1-induced NF-kappaB luciferase reporter cells, luminescence. inhibition, % at 12.5 µM. 350,000 tested, 0.69% active; in the data active = inhibition above about 41%; inconclusive = no clear call, values can overlap the other calls;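 also: 0% = neutral control wells and 100% = reference inhibitor control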
# TRPM1 prom inh: MITF TRPM1 promoter inhibition in SK-MEL-5 cells. SK-MEL-5 TRPM1 promoter luciferase, 24 h. inhibition, % at 12.5 µM. 330,000 tested, 0.83% active. AID 488899;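 active = mean inhibition across replicates of 60% or more, whatever share of single replicates reaches that level; inconclusive = some that reach 60%, reason not given; inactive = mean inhibition across replicates below 60%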
# Jurkat NFkB conf: lowers PMA/ionomycin-induced NF-kB signal in Jurkat cells. Jurkat NF-kB luciferase, 16 h. inhibition, % at 4 µM. 2,700 tested, 27% active. shares compounds with Jurkat NFkB inh;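 active = inhibition reaching about 45% at 4 µM in either replicate, limit read from the data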;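 also: plate controls were PMA/ionomycin stimulated DMSO wells for no effect and unstimulated DMSO wells for full effect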
# 697 NFkB conf: inhibitors of the PMA/ionomycin-induced NF-kB reporter in 697 B cells, retest | shares compounds with 697 NFkB inh | 697 B-cell NF-kB luciferase, 16 h | inhibition, % at 4 µM | 2,000 tested, 35% active; in the data active = inhibition mostly above about 28%, no sharp cut-off; inactive = mostly below about 22%
# Gli-Sufu confirm: confirmation of Gli-SUFU pathway antagonists | shares compounds with Gli-Sufu antag | Sufu-KO-LIGHT cells, Gli luciferase reporter, luminescence | inhibition, % at 5 µM | 2,500 tested, 40% active;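 active = mean inhibition at 5 µM reaching about 45%, limit read from the data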;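 also: plate controls were DMSO-treated cells for no effect and wells lacking cells for full effect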
# Gli cytotox: cytotoxic in Gli-SUFU antagonist counter-screen; shares compounds with Gli-Sufu antag; Sufu-KO-LIGHT cells cytotoxicity, ATP luminescence; cytotoxicity, % at 5 µM; 2,500 tested, 32% active; AID 651994;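 active = mean cytotoxicity at 5 µM above about 25%, limit read from the data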;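 also: cells exposed to compound overnight for roughly 16 to 18 hours; plate controls were DMSO wells with cells for no effect and medium without cells for full effect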
# Wnt3a counter: counter-screen for Gli-SUFU antagonists: Wnt3a reporter inhibition. Wnt-LIGHT cells, Wnt3a-driven luciferase reporter, luminescence. inhibition, % at 6.25 µM. shares compounds with Gli-Sufu antag. AID 651995. 2,500 tested, 20% active;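 active = mean inhibition above about 25%, limit read from the data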
# Starred values were filed as active, the others as inactive; ? = inconclusive; . = no result shown. Rows were chosen to be rich in hits. Some 2.3% of all compounds tested hit in one or more screens of this group.
SMILES,Jurkat NFkB inh,Gli-Sufu antag,697 NFkB inh,Shn3 3UTR inh,EBV LMP1 NFkB,TRPM1 prom inh,Jurkat NFkB conf,Gli-Sufu confirm,Gli cytotox,Wnt3a counter,others
COc1ccccc1CCN1CCCC(CN(C)Cc2ccc(OCCO)cc2)C1 (stereo not drawn),-4.8,55.0,-9.7,-0.8,0.6,-7.6,.,28.1,8.2,-9.5,
N#Cc1ccc(-c2cccs2)nc1SCc1cccnc1,65.6*,60.4*,-37.5,.,.,.,37.4,34.2,55.4*,-39.1,
CC(=O)N(Cc1cccs1)Cc1cc2ccc(C)c(C)c2nc1Cl,0.5,7.0,3.2,5.4,-0.8,13.8,.,.,.,.,
Cc1cc(C(=O)CN2C(=O)c3ccccc3S2(=O)=O)c(C)n1C(C)C,55.2*,57.1*,9.5,41.8,70.4*,34.5,18.6,49.2*,12.4,43.6*,
CCOC(=O)c1c(C)[nH]c(C(=O)Nc2ccc(C)c(Cl)c2)c1C,-164.8,.,-166.3,.,.,.,-82.0,.,.,.,
O=C(c1cc(-c2ccc(Cl)cc2)on1)N1CCCCCC1,-169.3,-103.3,-141.5,-27.7,-35.8,-63.5,-156.6,.,.,.,
CCn1c2ccccc2c2cc(NC(=O)c3cc(OC)c(OC)c(OC)c3)ccc21,57.5*,70.7*,-140.3,7.3,12.0,56.5,51.0*,59.8*,64.1*,0.3,
CCOC(=O)c1ccc(-n2c(CN3CCN(CCO)CC3)nc3ccc([N+](=O)[O-])cc3c2=O)cc1,4.4,5.5,18.8,-8.6,1.6,12.0,.,.,.,.,
O=C(N/N=C/c1ccc(O)cc1)c1[nH]c2ccc(Br)cc2c1-c1ccccc1,60.2*,63.4*,-3.5,-8.9,14.9,62.9*,30.9,62.6*,72.4*,16.6,
CCC[C@H]1NC(=O)[C@H](C)N(C)C(=O)C(C)(C)C(=O)C(C)NC(=O)[C@H](Cc2ccc(OC)cc2)N(C)C(=O)[C@H](C(C)C)N(C)C(=O)CNC(=O)[C@H](CC(C)C)N(C)C(=O)CNC(=O)[C@H]([C@@H](C)CC)OC(=O)[C@H]1C (stereo partly drawn),81.8*,74.8*,-27.8,.,.,.,41.5,89.1*,58.3*,60.9*,
Cc1ccc(C(=O)CN2C(=O)c3ccccc3S2(=O)=O)cc1,81.0*,78.2*,72.9*,54.7,74.4*,68.8*,66.4*,86.8*,26.2*,95.3*,697 NFkB conf=51.4*
CCNc1nc(OC)nc(N(OC)S(=O)(=O)c2ccc(C)cc2)n1,-8.2,52.6,-22.4,-8.5,-4.4,12.5,.,24.4,4.9,-21.9,
CN1CCN(c2ccc(NC(=O)c3ccc(-c4ccccc4F)o3)cc2)CC1,-170.5,-51.2,-125.2,-49.0,-32.4,-23.9,-87.4,.,.,.,
CCOC(=O)c1c(N)sc(C(=O)Nc2ccc3c(c2)OCO3)c1C,-90.2,-110.8,-258.4,8.5,27.9,-1.7,.,.,.,.,697 NFkB conf=-264.9
C#CC[N+](C)(C)CCCCCCCCCCCC,70.5*,84.3*,30.4,77.4,18.3,71.7*,51.9*,80.6*,28.1*,21.7,
COc1ccc(C2=NOC(C(=O)NCc3ccccc3)C2)cc1 (stereo not drawn),63.7*,55.4*,-92.2,7.9,11.7,12.1,13.7,38.2,53.9*,-31.3,
COc1ccc(CN2CCC(C(=O)Nc3ccc(Oc4cccnc4)cc3)CC2)c(C)c1C,54.2*,59.6*,-40.6,86.3*,-7.0,26.5,31.4,37.7,4.5,2.2,
COc1cccc(C(=O)NCCN2CCN(c3ccc(Cl)cc3)CC2)c1,-4.2,50.5,3.6,4.4,11.3,15.5,.,23.1,4.3,-37.9,
COc1ccc(OCC(=O)Nc2nccs2)cc1,-81.4,-84.1,7.6,5.6,?,-1.0,.,.,.,.,
COc1ccc(C(C(=O)NC2CCCCC2)N(C(=O)CCl)c2ccc(Cl)cc2)cc1 (stereo not drawn),75.9*,84.8*,92.4*,94.1*,17.1,78.5*,19.5,32.9,27.8*,-13.0,697 NFkB conf=19.2*
